DENV2 CPE rescue: DENV2-induced cell death inhibition; hit rate 1.7% among 350,000; CPE inhibition, % at 9.99 µM; DENV2-infected cells, cytopathic effect rescue, plate reader; in the data active means CPE inhibition above about 20%, passing the limit was not always enough; inconclusive means no clear call, values can overlap the other calls; tested in BHK-21 cells;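 further: 0% = median of neutral control wells and 100% = median of positive control wells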
PGC1a acetyl inh: PGC1a acetylation modulation, inhibitor mode; hit rate 0.17% among 350,000; AID 651687; U2OS PGC1a acetylation, AlphaScreen anti-acetyl-lysine; with virally co-expressed GCN5 acetyltransferase; inhibition, % at 15.6 µM;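 active means every replicate shows inhibition of at least 40%; inconclusive means mean inhibition at least 40% but some replicate below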;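 further: 0% = neutral control wells and 100% = positive control wells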
PvdQ acylase: P. aeruginosa PvdQ acylase inhibition; purified PvdQ acylase, fluorescence plate reader; hit rate 0.063% among 340,000; inhibition, % at 10 µM; in the data active means inhibition above about 30%, passing the limit was not always enough; inconclusive means no clear call, values can overlap the other calls;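 further: 0% = vehicle neutral wells and 100% = reference inhibitor wells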
C2C12 statin: suppression of simvastatin myotoxicity; hit rate 0.78% among 330,000; rescue of ATP level, % at 7.49 µM; C2C12 myotubes + simvastatin, ATP luminescence, 48 h; scaled: DMSO 0, geranylgeraniol control 100;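 active means mean ATP rescue above about 67%, or every replicate alone reaching that limit, limit read from the data, passing the limit was not always enough; inconclusive means no clear call, values can overlap the other calls; inactive means mean under the limit and some replicate under it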;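 further: myotubes were challenged with 10 µM simvastatin during compound exposure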
miR-122 sensor: inhibitors of miR-122 in Huh7 cells | activation (reporter increase), % at 12.5 µM | AID 602342 | Huh7 miR-122 Renilla luciferase sensor, 48 h; neutral wells = 0, positive control = 100 | hit rate 0.3% among 340,000;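 active means mean replicate activation score at least 90 and every replicate individually at or above 90; inconclusive means only one of the two criteria met; inactive means neither criterion met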;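 further: higher luciferase means less miR-122 activity so hits act as miR-122 inhibitors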
Starred values were filed as active, the others as inactive; ? = inconclusive; / = not tested or not shown; [ ] = another dose, or the depositor's remark. A selection: hits, their analogues and other compounds. The true share with any hit is near 2.2%.

SMILES | DENV2 CPE rescue | PGC1a acetyl inh | PvdQ acylase | C2C12 statin | miR-122 sensor
O=C(C[C@H]1CC[C@@H]2NC[C@@H](O)COC[C@H]2O1)Nc1ccccc1 | 0.5 | -7.2 | / | 9.8 | 4.5[16.7 µM]
O=C(c1ccc(F)cc1)C(CN1CCOCC1)c1ccccc1 (centres undefined) | -4.3 | 60.1* | 10.5 | -2.3 | -17.7
CC(C)NC(=O)N(C)C[C@H]1Oc2ccc(NS(=O)(=O)c3cn(C)cn3)cc2CC(=O)N([C@H](C)CO)C[C@@H]1C | 3.0 | -5.0 | / | -27.8 | 4.4[16.7 µM]
Cc1ccc(N(CN2CCCC2=O)C(=O)c2ccc(C)c(C)c2)cc1 | / | -11.5 | -11.3 | 112.8* | -1.7
O=C(NCc1ccco1)C1Cc2ccccc2CN1C(=O)c1ccco1 (centres undefined) | 1.4 | -20.0 | -29.9 | -2.9 | -0.3
COc1cc2c(cc1OC)[C@@]1(c3ccccc3)CCCC[C@H]1[C@@H]2NC(=O)C(F)(F)F | 20.3* | / | / | / | /
O=C(c1ccc(F)cc1)N1CCCCN2[C@@H](CO)[C@H](c3ccc(-c4ccc(F)cc4)cc3)[C@@H]2C1 | -3.8 | -1.9 | / | / | 8.3[16.7 µM]
Cc1ccc(S(=O)(=O)Nc2ccc3c(c2)CCC3)cc1 | / | -10.5 | -4.8 | / | 167.3*
CN(C)c1ccc(CNS(=O)(=O)c2ccc3c(c2)C(C)(C)C(=O)N3C)cc1 | 48.5* | -4.3 | -7.0 | 2.7 | 9.4
C=C[C@@H]1c2c(F)cccc2N(S(=O)(=O)c2ccc(C)cc2)[C@H](c2ccc(OC(C)=O)cc2)C1(C#N)C#N | / | -10.5 | -3.2 | 8.8 | 3.3
Cc1cccc(OCCn2c(=O)sc3ccccc32)c1 | / | -6.6 | -3.9 | 7.3 | -1.3
C[C@@H]1CN([C@@H](C)CO)C(=O)c2cccc(NC(=O)Nc3ccccc3)c2O[C@H]1CN(C)S(=O)(=O)c1ccccc1 | 39.5* | -1.3 | / | -0.1 | -5.0[16.7 µM]
COc1ccc(CC(=O)NNC(=O)COc2ccc(C)cc2)cc1S(=O)(=O)N1CCOCC1 | 40.3* | 17.7 | -8.4 | -24.6 | -1.6
C[C@@H]1CN([C@@H](C)CO)C(=O)Cc2cc(N(C)C)ccc2O[C@@H]1CN(C)Cc1ccc(C(=O)Nc2ccccc2N)cc1 | 3.3 | 0.6 | / | -143.8 | 138.3*[16.7 µM]
CC=Cc1ccc2n(c1=O)C[C@H]1[C@H](CO)[C@@H](C(=O)N(C)C)N(Cc3cccc(F)c3)[C@@H]21 (mixture of isomers) | 55.7* | / | / | -17.8 | /
COC(=O)C[C@H]1c2cc(C(F)(F)F)ccc2S(=O)(=O)N1Cc1ccc(OC)cc1 | 20.2* | -105.6 | -12.9 | 4.9 | -3.2
C[C@@H]1CN([C@@H](C)CO)C(=O)c2cc(NC(=O)c3ccncc3)ccc2O[C@@H](C)CCCCO[C@@H]1CN(C)C(=O)Nc1ccc(C(F)(F)F)cc1 | 54.7* | 13.6 | / | / | /
CCOC(=O)C1CCN(S(=O)(=O)c2nc3nc(C)cc(C)n3n2)CC1 | / | -7.5 | -6.4 | 103.6* | -8.6
CCCNC(=O)c1cc2ccccc2c(=O)o1 | ? | -6.8 | -5.8 | / | 2.4
COc1ccc(N2C(=O)c3ccc(C(=O)OC(C)C)cc3C2=O)cc1 | / | 8.2 | 5.9 | 0.3 | -4.9
Cn1nc(C(=O)Nc2ccc(Cl)cc2)cc1C(=O)Nc1ccc(Cl)cc1 | 6.2 | 3.9 | -10.0 | 6.5 | 4.8
CCOC(=O)c1ccccc1NC(=O)C1COc2ccccc2O1 (centres undefined) | / | -4.4 | 2.5 | 94.3* | 6.1
CCCNC(=O)N1CC2(CCN(CC3CCCC3)CC2)c2c([nH]c3cc(OC)ccc23)[C@@H]1CO | 29.8* | / | / | / | /
C=CCN1C(=O)c2ccccc2Sc2ccc(C(=O)NCC(OC)OC)cc21 | 29.3* | 3.1 | -19.8 | 0.0 | -2.1
CN(C)CCCNC(=O)C[C@H]1CC[C@@H](NS(=O)(=O)c2ccc(F)cc2)[C@@H](CO)O1 | 0.5 | -6.3 | / | -3.2 | /
SMILES | DENV2 CPE rescue | PGC1a acetyl inh | PvdQ acylase | C2C12 statin | miR-122 sensor
C[C@@H]1CN([C@H](C)CO)C(=O)c2cc(NC(=O)CCC(F)(F)F)ccc2O[C@@H](C)CCCCO[C@H]1CN(C)C(=O)Nc1cccc2ccccc12 | -14.3 | -45.4 | / | / | -0.6[16.7 µM]
CCCNC(=O)C[C@@H]1CC[C@H]2[C@H](COc3ccc(NC(=O)CC)cc3C(=O)N2C)O1 | -4.9 | -3.2 | / | -0.7 | 10.4[16.7 µM]
COc1ccc(C(=O)NC(=S)N(C)C2CCCCC2)cc1Br | 59.3* | 1.2 | -7.7 | -3.2 | /
COc1ccc(S(=O)(=O)N(C)C[C@H]2OCCCC[C@H](C)Oc3ccc(NS(=O)(=O)c4cccs4)cc3C(=O)N([C@H](C)CO)C[C@H]2C)cc1 | 63.1* | -0.7 | / | / | 0.3[16.7 µM]
COc1ccc(NC(=O)N(C)C[C@@H]2OCCCC[C@@H](C)Oc3ccc(NC(=O)Nc4c(C)noc4C)cc3C(=O)N([C@H](C)CO)C[C@@H]2C)cc1 | -3.2 | 3.1 | / | 2.2 | -4.1[16.7 µM]
O=C(C[C@H]1C[C@H]2c3cc(NC(=O)Nc4ccc(C(F)(F)F)cc4)ccc3O[C@H]2[C@H](CO)O1)NCCc1ccccc1 | -0.6 | 4.9 | / | -2.4 | 1.0[16.7 µM]
Cc1ccc(Cn2c3ccccc3c3cn[nH]c(=O)c32)cc1 | 1.5 | 13.3 | -4.7 | 35.8 | -3.6
Cc1cccc(Nc2nc(CC(=O)O)cs2)c1 | 5.1 | 1.7 | -13.9 | 128.2* | 1.0
Cc1onc(-c2ccccc2)c1C(=O)N/N=C/c1c(F)cccc1Cl | 79.3* | / | 9.1 | -7.0 | /
O=C(NCC[C@H]1CC[C@H](NC(=O)c2cccnc2)[C@@H](CO)O1)Nc1ccc(F)cc1 | -5.7 | 4.1 | / | 5.0 | /
C[C@@H]1CN([C@@H](C)CO)C(=O)c2ccccc2-c2ccccc2CO[C@@H]1CN(C)S(=O)(=O)c1cccc(F)c1 | / | 21.3 | / | 19.7 | /
COc1ccc2c3c([nH]c2c1)[C@@H](CO)N(C(=O)Nc1ccc(F)cc1)CC31CCN(CC2CC2)CC1 | 55.8* | / | / | / | /
COc1ccc(S(=O)(=O)Nc2cc(C)ccc2OC)cc1C | / | -23.5 | -6.3 | 10.4 | 113.7*
COc1ccccc1-c1noc2c1C(=O)N(Cc1cn(Cc3ccccc3)nn1)CC2 | 55.8* | -14.2 | / | 4.3 | 2.5
N#C[C@@H]1[C@H](c2ccccc2)[C@H](CO)N1C(=O)Cc1ccccc1 | 74.5* | 4.1 | / | 6.5 | /
Cc1cc(OC(C)C(=O)NC2CC(C)(C)NC(C)(C)C2)c2c(C)c(C)c(=O)oc2c1 (centres undefined) | 45.0* | -20.0 | / | -4.2 | -6.5
C[C@H](CO)N1C[C@H](C)[C@@H](CN(C)Cc2ccc(C(F)(F)F)cc2)Oc2ccc(NC(=O)Cc3ccccc3)cc2CC1=O | -11.1 | -43.5 | / | 115.6* | 3.4[16.7 µM]
O=c1c2ccccc2nc(-c2ccc(Cl)cc2Cl)n1CCCn1ccnc1 | / | 3.4 | 1.0 | 99.6* | 58.4
O=C(c1cccc(F)c1)N1CCCCN2[C@H](C1)[C@@H](c1ccc(-c3ccncc3)cc1)[C@@H]2CO | 9.3 | -4.3 | / | / | 7.9[16.7 µM]

Screens deposited in PubChem by Broad Institute.
